PubChem BioAssay AID2284376 (EPA ToxCast)
Values joined by “and” are separate entries in the source; they are usually repeats but may differ in a detail not shown here. Identical values can stand only once. Active and inactive are the calls of the source. How the source made its calls: active means hit-call score of the fitted dose curve at least 0.9, where 1 is the maximum; inactive means score below 0.9.

These compounds were tested against Peroxisome proliferator-activated receptor gamma (Homo sapiens) (UniProt P37231) (assay: ERF_TW_NR_COA_hPPARG: Eurofins (ERF) Nuclear Receptor (NR) Functional Coactivator Assay for human Peroxisome Proliferator-activated Receptor gamma (PPARg) Agonism, conducted at Taiwan lab site).
Chain of Peroxisome proliferator-activated receptor gamma (Homo sapiens) (P37231 whole entry, looked up): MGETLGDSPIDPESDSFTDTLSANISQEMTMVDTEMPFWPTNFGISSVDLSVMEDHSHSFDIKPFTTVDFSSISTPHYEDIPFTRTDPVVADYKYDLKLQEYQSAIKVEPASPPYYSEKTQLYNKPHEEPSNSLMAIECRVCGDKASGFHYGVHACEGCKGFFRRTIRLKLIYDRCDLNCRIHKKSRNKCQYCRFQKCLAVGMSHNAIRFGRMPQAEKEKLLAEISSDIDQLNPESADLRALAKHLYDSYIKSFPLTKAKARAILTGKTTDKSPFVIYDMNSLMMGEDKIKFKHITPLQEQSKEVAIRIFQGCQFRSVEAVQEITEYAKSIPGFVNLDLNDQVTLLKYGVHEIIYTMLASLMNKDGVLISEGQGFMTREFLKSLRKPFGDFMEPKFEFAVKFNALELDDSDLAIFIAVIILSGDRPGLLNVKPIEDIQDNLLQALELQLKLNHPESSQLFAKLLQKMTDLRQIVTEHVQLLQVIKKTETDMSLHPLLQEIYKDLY
Procedure: ERF_TW_NR_COA_hPPARG is a biochemical, single-readout assay that uses extracted gene-proteins in a cell-free assay. Measurements were taken 16 hours after chemical dosing in a 96-well plate. See PPARgamma Human NHR Functional Agonist Coactivator Assay, Panlabs.ERF_TW_NR_COA_hPPARG is an assay component calculated from the ERF_TW_NR_COA_hPPARG assay. It is designed to measure FRET using a type of binding reporter as detected by fluorescence intensity of rosiglitazone with fluorimetry technology.Data from the assay component ERF_TW_NR_COA_hPPARG was analyzed at the assay endpoint, ERF_TW_NR_COA_hPPARG, in the positive analysis fitting direction relative to DMSO as the negative control and baseline of activity. Using a type of binding reporter, gain-of-signal activity can be used to understand changes in binding as they relate to gene PPARG. To generalize the intended target to other relatable targets, this assay endpoint is annotated to the nuclear receptor intended target family, where the subfamily is non-steroidal.
Human recombinant PPARgamma receptors expressed in insect cells are used. Test compound and/or vehicle is incubated with the 2 nM receptors and coactivator peptide for 180 minutes at room temperature. Determination of the amount of complex formed is read spectrofluorimetrically (excitation: 337 nm, emission: 520/490 nm). Test compound-induced increase fluorescence by 50 percent or more (>/=50%) relative to 1 uM GW1929 response indicates possible PPARgamma receptor agonist activity. Test compound-induced inhibition of 5 nM GW1929-induced fluorescence response by 50 percent or more (>/=50%) indicates receptor antagonist activity.

Row | Structure (SMILES) | outcome | AC50
1 | NC(=O)c1nc(-c2cccc(-c3cc(F)ccc3OCC(F)(F)C(F)(F)F)c2)n[nH]1 | inactive | –
2 | O=C(CC(=O)C(F)(F)C(F)(F)C(F)(F)F)c1cccs1 | – | 44.4 µM (active) and 43.2 µM (active)
3 | O=C(O)CCC(F)(F)C(F)(F)C(F)(F)F | inactive | –
